How the values were obtained:
Experiment in all cases: PBM binding z-score (relative to random genomic background probes); higher = stronger binding; sequences stand for … in GC…GCGATTGACAGCGTAGAATGAAGG
[1] = test system: PPARg:RXRa DBDmut IVT, anti-RXR (DBD mutation: RXRa K156A/R161A, NR concentration 270 nM, RXRa partner concentration 90 nM)
Procedure, shortened: (§1)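 Antibodies against each partner of ligand-free nuclear receptor dimers (one per run) detected binding on custom Agilent 4×180K protein-binding microarrays after 1 h incubation. The double-stranded probes had 34-nt variable regions carrying direct-repeat seeds, single-nucleotide variants, half-site ablations and random human genomic background sequences. Binding z-scores, from regression-normalized fluorescence, use the random background probes as reference.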

[2] = test system: PPARg:RXRa IVT, anti-PPARg (NR concentration 270 nM, RXRa partner concentration 90 nM)
Procedure, shortened: as §1

[3] = test system: PPARg DBDmut:RXRa IVT, anti-PPARg (DBD mutation: PPARg1 K132A/R137A, NR concentration 270 nM, RXRa partner concentration 90 nM)
Procedure, shortened: as §1

[4] = test system: PPARg DBDmut IVT, anti-PPARg (DBD mutation: PPARg1 K132A/R137A, NR concentration 270 nM)
Procedure, shortened: as §1

[5] = test system: PPARg homodimer (NR concentration 180 nM)
Procedure, shortened: as §1

[6] = test system: PXR:RXRa (NR concentration 270 nM, RXRa partner concentration 90 nM)
Procedure, shortened: as §1

[7] = test system: PXR homodimer (NR concentration 270 nM)
Procedure, shortened: as §1

[8] = test system: RARa:RXR (NR concentration 270 nM, RXRa partner concentration 90 nM)
Procedure, shortened: as §1

[9] = test system: RARa homodimer (NR concentration 270 nM)
Procedure, shortened: as §1

[10] = test system: RARb:RXRa (NR concentration 270 nM, RXRa partner concentration 90 nM)
Procedure, shortened: as §1

[11] = test system: RARb homodimer (NR concentration 270 nM)
Procedure, shortened: as §1

[12] = test system: RARg:RXRa (NR concentration 270 nM, RXRa partner concentration 90 nM)
Procedure, shortened: as §1

[13] = test system: RARg homodimer (NR concentration 270 nM)
Procedure, shortened: as §1

[14] = test system: RXRa DBDmut IVT, anti-RXR (DBD mutation: RXRa K156A/R161A, NR concentration 90 nM)
Procedure, shortened: as §1

[15] = test system: RXRa homodimer (NR concentration 180 nM)
Procedure, shortened: as §1

[16] = test system: THRa:RXRa (NR concentration 90 nM, RXRa partner concentration 90 nM)
Procedure, shortened: as §1

[17] = test system: THRa homodimer (NR concentration 90 nM)
Procedure, shortened: as §1

[18] = test system: VDR homodimer (NR concentration 270 nM)
Procedure, shortened: as §1

Sequence | PBM binding z-score [1] | PBM binding z-score [2] | PBM binding z-score [3] | PBM binding z-score [4] | PBM binding z-score [5] | PBM binding z-score [6] | PBM binding z-score [7] | PBM binding z-score [8] | PBM binding z-score [9] | PBM binding z-score [10] | PBM binding z-score [11] | PBM binding z-score [12] | PBM binding z-score [13] | PBM binding z-score [14] | PBM binding z-score [15] | PBM binding z-score [16] | PBM binding z-score [17] | PBM binding z-score [18]
CCGAGTAGGTTATGGCGCATTCAGGCAACGGTGA | 3.17 | 1.71 | -0.391 | -0.415 | 0.648 | -0.289 | -0.0371 | 0.131 | 0.249 | 0.551 | 0.598 | 0.0806 | 0.1 | -0.0161 | 0.365 | 0.169 | 0.321 | -0.2
CCCAGCAGGCCAGGGTCACTCAAGCATTTCGCTT | -0.567 | 0.512 | -1.55 | -1.26 | 0.406 | 2.46 | -0.562 | 3.22 | -0.754 | 2.62 | 2.82 | 3.02 | 2.79 | 0.022 | 3.26 | 2.81 | 1.3 | 1.55
GCGACGGGGGCAAAGCAGGTTACCATAAGGTTGG | 2.39 | 4.59 | 4.08 | 8.05 | 1.37 | 3.8 | 1.1 | 2.78 | 0.26 | 2.88 | 2.24 | 3.47 | 3.11 | 2.62 | 2.73 | 4.56 | 1.23 | 2.8
CCTTACGGGTCACTCCAGGTTATAGTATCGGAGT | 2.7 | 3.52 | 0.75 | 0.31 | 1.56 | 4.94 | 0.228 | 3.64 | 0.304 | 3.8 | 3.16 | 4.38 | 4.25 | 1.55 | 4.67 | 5.23 | 0.63 | 1.7
TCTTGTAGATCAATAGAGGGTAAGAAAGTGCGCT | 1.96 | 0.858 | 0.311 | 0.811 | 0.572 | 0.854 | -0.0819 | 0.841 | 0.388 | 0.184 | 0.255 | 0.119 | 0.175 | 1.1 | 0.491 | 0.828 | -0.673 | 0.445
CGGCCAAGGTCAAGGTCAGTGAAAGAGACTCGAA | 3.44 | 4.67 | 0.246 | -0.532 | 3.93 | 5.02 | 0.799 | 5.17 | 1.18 | 5.71 | 5.16 | 6.85 | 7.69 | 3.48 | 6.81 | 4.33 | 2.89 | 2.95
CGAACCAGGTCATCCAGGACAGTGAATACATTGA | 5.15 | 5.48 | 1.46 | 0.673 | 2.01 | 2.98 | 3.52 | 3.1 | 1.01 | 3.95 | 3.03 | 4.28 | 4.8 | 2.81 | 3.95 | 4.15 | 2.93 | 2.75
GCTCGGAGGACGAGGTCAGAGCTTTGTCCGTAGA | -0.0575 | 0.506 | -0.927 | -1.57 | 0.162 | 2.57 | 0.107 | 2.7 | -1.37 | 2.92 | 2.89 | 3.06 | 2.84 | 0.606 | 3.19 | 3.09 | 1.51 | 1.26
ATACCAAAGTGATCGTGAGGTCGTTGATACTAAC | -0.498 | 0.345 | 0.693 | 0.857 | 0.565 | 1.86 | 1.59 | 1.59 | 0.386 | 0.514 | 1.13 | 0.445 | 0.273 | 1.02 | 0.855 | 2.76 | 2.01 | 3.16
CCGACTGGGGCAGAAAGGTTACCTTACCATCCGG | 1.43 | 1.85 | -1.35 | -1.29 | 0.0892 | 0.658 | -0.611 | 1.48 | -0.873 | 1.5 | 1.97 | 1.25 | 0.987 | -0.233 | 1.28 | 1.39 | 0.772 | -0.247
CCGACTGGGGCATTAGGTTACCATAAGCCAGCCC | 4.18 | 4.74 | 1.31 | -0.339 | 0.243 | -0.496 | -0.542 | 0.173 | -0.742 | 0.848 | 0.851 | 0.715 | 0.58 | -0.386 | 0.21 | 0.535 | 0.0828 | -0.601
ATACCAAGGTGACCGTGAGGTCGTTGATACTAAC | 1.21 | 2.77 | 0.39 | 0.266 | 1.4 | 3.8 | 1.45 | 3.05 | 0.22 | 2.46 | 2.9 | 3.36 | 1.96 | 0.82 | 2.27 | 3.74 | 3.08 | 2.81
CCGACTGGGCCATAAGGTTACCATAAGCCAGCCC | 1.93 | 2.16 | -0.459 | -1.39 | 0.396 | 0.04 | -0.806 | 1.15 | -0.622 | 1.06 | 1.25 | 0.915 | 0.48 | -0.727 | 0.767 | 2 | 1.52 | -0.224
CCCACTGGGCCACGAAAGGTCATTGATTCAGTGA | 4.55 | 6.02 | 1.73 | 0.623 | 3 | 5.57 | 1.48 | 5.51 | 1.31 | 4.1 | 4.6 | 4.7 | 4.33 | -0.145 | 4.87 | 4.11 | 1.09 | 2.4
ATCTCTAGGTAAGACTCAGTTCCGTGAAGAACGC | 1.81 | 0.672 | -0.309 | 0.647 | 0.0237 | 0.093 | 0.39 | -0.00835 | 0.872 | -0.0314 | 0.119 | -0.049 | -0.0446 | 0.432 | -0.116 | 0.287 | 0.766 | 0.435
ACTTACGGGTCAACGAGGGTATAGCACGCGTATA | 2.86 | 3.73 | 1.66 | 1.29 | 2.05 | 4.29 | 1.09 | 4.78 | 0.643 | 4.05 | 3.24 | 5.55 | 4.88 | 2.4 | 5.63 | 3.42 | -0.0304 | 2.67

From the supplement of paper PMC6555819
